The campaign covered roughly 5,500 compounds. About 2,000 (36%) were called active. Not shown: some 18% with an inconclusive outcome. Rule as the data show it: active = normalized growth mostly below about 0.91 (no sharp cut-off); inconclusive = no clear call, values can overlap the other calls; inactive = mostly above about 0.92. This is one part of the list.
Experiment: chemical genetic growth profiling, strain panel (AID 1159580);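 also: tested at 20 µM; growth read once vehicle control cultures reached saturation at 30 °C; 1 = growth at the plate median or of vehicle wells; lower values mean less growth of the strain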
Settings: growth OD

Measured: normalized growth

CC1=C(/C=C/C(C)=C/C=C/C(C)=C/CO)C(C)(C)CCC1
inactive: S. cerevisiae deletion strains, locus YJR043C, strain POL32, stronger effect = lower value 0.985 | S. cerevisiae deletion strains, locus YJR066W, strain TOR1, stronger effect = lower value 0.94 | S. cerevisiae deletion strains, locus YKL009W, strain mrt4, stronger effect = lower value 0.993 | S. cerevisiae deletion strains, locus YKL068W, stronger effect = lower value 0.997 | S. cerevisiae deletion strains, locus YKL085W, strain MDH1 (second series), stronger effect = lower value 0.972 | S. cerevisiae deletion strains, locus YKL085W, strain MDH1, stronger effect = lower value 0.972 | S. cerevisiae deletion strains, locus YKL160W, strain elf1, stronger effect = lower value 1.04 | S. cerevisiae deletion strains, locus YKL190W, strain CNB1, stronger effect = lower value 0.991 | S. cerevisiae deletion strains, locus YKR001C, strain vps1, stronger effect = lower value 0.984 | S. cerevisiae deletion strains, locus YKR026C, strain gcn3, stronger effect = lower value 1.02 | S. cerevisiae deletion strains, locus YKR091W, strain srl3, stronger effect = lower value 1.01 | S. cerevisiae deletion strains, locus YLL001W, strain dnm1, stronger effect = lower value 0.975 | S. cerevisiae deletion strains, locus YLL026W, stronger effect = lower value 1.03 | S. cerevisiae deletion strains, locus YLL041C, strain sdh2, stronger effect = lower value 0.99 | S. cerevisiae deletion strains, locus YLR027C, strain aat2, stronger effect = lower value 1.01 | S. cerevisiae deletion strains, locus YLR039C, strain RIC1, stronger effect = lower value 1.01 | S. cerevisiae deletion strains, locus YLR058C, strain SHM2, stronger effect = lower value 0.976 | S. cerevisiae deletion strains, locus YLR102C, strain apc9, stronger effect = lower value 1 | S. cerevisiae deletion strains, locus YLR113W, strain HOG1, stronger effect = lower value 1 | S. cerevisiae deletion strains, locus YLR221C, strain rsa3, stronger effect = lower value 0.973 | S. cerevisiae deletion strains, locus YLR258W, strain gsy2, stronger effect = lower value 1.03 | S. cerevisiae deletion strains, locus YLR262C, strain YPT6 (second series), stronger effect = lower value 0.972 | S. cerevisiae deletion strains, locus YLR262C, strain YPT6, stronger effect = lower value 0.934 | S. cerevisiae deletion strains, locus YLR268W, strain sec22, stronger effect = lower value 1 | S. cerevisiae deletion strains, locus YLR320W, strain mms22, stronger effect = lower value 0.972 | S. cerevisiae deletion strains, locus YLR330W, strain CHS5, stronger effect = lower value 1 | S. cerevisiae deletion strains, locus YLR342W, strain FKS1 (second series), stronger effect = lower value 1.1 | S. cerevisiae deletion strains, locus YLR342W, strain FKS1, stronger effect = lower value 1.03 | S. cerevisiae deletion strains, locus YLR357W, strain rsc2, stronger effect = lower value 1.01 | S. cerevisiae deletion strains, locus YLR370C, strain arc18, stronger effect = lower value 1.01 | S. cerevisiae deletion strains, locus YLR371W, strain rom2, stronger effect = lower value 1.02 | S. cerevisiae deletion strains, locus YLR384C, strain iki3, stronger effect = lower value 1.01 | S. cerevisiae deletion strains, locus YLR418C, strain cdc73, stronger effect = lower value 0.965 | S. cerevisiae deletion strains, locus YML016C, strain PPZ1, stronger effect = lower value 0.998 | S. cerevisiae deletion strains, locus YML032C, strain rad52, stronger effect = lower value 1.01 | S. cerevisiae deletion strains, locus YML120C, strain ndi1, stronger effect = lower value 1 | S. cerevisiae deletion strains, locus YML124C, strain tub3, stronger effect = lower value 0.996 | S. cerevisiae deletion strains, locus YMR058W, strain fet3, stronger effect = lower value 0.998 | S. cerevisiae deletion strains, locus YMR078C, strain ctf18, stronger effect = lower value 1 | S. cerevisiae deletion strains, locus YMR125W, strain sto1, stronger effect = lower value 1.02 | S. cerevisiae deletion strains, locus YMR129W, stronger effect = lower value 1.02 | S. cerevisiae deletion strains, locus YMR205C, strain PFK2, stronger effect = lower value 0.96 | S. cerevisiae deletion strains, locus YMR223W, strain ubp8, stronger effect = lower value 0.998 | S. cerevisiae deletion strains, locus YMR231W, strain pep5, stronger effect = lower value 0.997 | S. cerevisiae deletion strains, locus YMR307W, strain GAS1, stronger effect = lower value 0.982 | S. cerevisiae deletion strains, locus YNL067W, strain RPL9B, stronger effect = lower value 0.962 | S. cerevisiae deletion strains, locus YNL071W, strain lat1, stronger effect = lower value 1.03 | S. cerevisiae deletion strains, locus YNL183C, strain NPR1, stronger effect = lower value 0.938 | S. cerevisiae deletion strains, locus YNL209W, strain ssb2, stronger effect = lower value 1.02 | S. cerevisiae deletion strains, locus YNL233W, strain BNI4, stronger effect = lower value 0.974 | S. cerevisiae deletion strains, locus YNL248C, strain rpa49, stronger effect = lower value 1.09 | S. cerevisiae deletion strains, locus YNL250W, strain rad50, stronger effect = lower value 0.982 | S. cerevisiae deletion strains, locus YNL271C, strain bni1, stronger effect = lower value 1.01 | S. cerevisiae deletion strains, locus YNL298W, strain CLA4, stronger effect = lower value 1.01 | S. cerevisiae deletion strains, locus YNL307C, strain MCK1, stronger effect = lower value 1.01 | S. cerevisiae deletion strains, locus YNL322C, strain KRE1 (second series), stronger effect = lower value 1.05 | S. cerevisiae deletion strains, locus YNR049C, strain mso1, stronger effect = lower value 1.01 | S. cerevisiae deletion strains, locus YNR052C, strain pop2, stronger effect = lower value 1.01 | S. cerevisiae deletion strains, locus YOL006C, strain TOP1, stronger effect = lower value 0.929 | S. cerevisiae deletion strains, locus YOL012C, strain htz1 0.793 | S. cerevisiae deletion strains, locus YOL147C, strain pex11, stronger effect = lower value 0.994 | S. cerevisiae deletion strains, locus YOR001W, strain rrp6, stronger effect = lower value 0.983 | S. cerevisiae deletion strains, locus YOR061W, strain CKA2, stronger effect = lower value 0.961 | S. cerevisiae deletion strains, locus YOR069W, strain VPS5, stronger effect = lower value 1.01 | S. cerevisiae deletion strains, locus YOR070C, strain gyp1, stronger effect = lower value 1 | S. cerevisiae deletion strains, locus YOR080W, strain dia2, stronger effect = lower value 1.01 | S. cerevisiae deletion strains, locus YOR083W, strain WHI5, stronger effect = lower value 0.988 | S. cerevisiae deletion strains, locus YOR106W, strain vam3, stronger effect = lower value 1 | S. cerevisiae deletion strains, locus YOR136W, strain idh2, stronger effect = lower value 0.992 | S. cerevisiae deletion strains, locus YOR144C, strain elg1, stronger effect = lower value 1 | S. cerevisiae deletion strains, locus YOR184W, strain ser1, stronger effect = lower value 1.01 | S. cerevisiae deletion strains, locus YOR231W, strain MKK1, stronger effect = lower value 0.988 | S. cerevisiae deletion strains, locus YOR265W, strain rbl2, stronger effect = lower value 1 | S. cerevisiae deletion strains, locus YOR270C, strain vph1, stronger effect = lower value 0.848 | S. cerevisiae deletion strains, locus YOR290C, strain snf2, stronger effect = lower value 1.05 | S. cerevisiae deletion strains, locus YOR316C, strain cot1, stronger effect = lower value 1 | S. cerevisiae deletion strains, locus YPL051W, strain arl3, stronger effect = lower value 1.04 | S. cerevisiae deletion strains, locus YPL055C, strain LGE1, stronger effect = lower value 0.873 | S. cerevisiae deletion strains, locus YPL078C, strain atp4, stronger effect = lower value 1.02 | S. cerevisiae deletion strains, locus YPL106C, strain sse1, stronger effect = lower value 1.13 | S. cerevisiae deletion strains, locus YPL240C, strain hsp82, stronger effect = lower value 1.01 | S. cerevisiae deletion strains, locus YPL256C, strain CLN2, stronger effect = lower value 1.04 | S. cerevisiae deletion strains, locus YPR119W, strain clb2, stronger effect = lower value 1 | S. cerevisiae deletion strains, locus YPR141C, strain kar3, stronger effect = lower value 0.997 | S. cerevisiae deletion strains, locus YPR163C, strain tif3, stronger effect = lower value 0.998 | S. cerevisiae deletion strains, locus YPR167C, strain met16, stronger effect = lower value 1 | S. cerevisiae deletion strains, strain wtn01, stronger effect = lower value 1.03 | S. cerevisiae strains, strain wild type, stronger effect = lower value 0.979

— PubChem BioAssay AID1159580 (chemical genetic matrix, 2015)
